We go through 69 compounds from PubChem BioAssay AID493151 (Sanford-Burnham Center for Chemical Genomics, 2011).

Hit rate of the full screen: of about 1,400 compounds, about 860 (61%) were called active.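 Rule for the calls: active = inhibition reaching a set limit, 80% of the first screen's cutoff, at 20 µM in any replicate; inactive = the rest.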 The set was probably picked from earlier hits. The list is a sample of the results.

Usually inhibition stands for the change of the read-out against control, counted positive when it falls.

Chain of DNA dC->dU-editing enzyme APOBEC-3A (Homo sapiens) (P31941 whole entry, looked up): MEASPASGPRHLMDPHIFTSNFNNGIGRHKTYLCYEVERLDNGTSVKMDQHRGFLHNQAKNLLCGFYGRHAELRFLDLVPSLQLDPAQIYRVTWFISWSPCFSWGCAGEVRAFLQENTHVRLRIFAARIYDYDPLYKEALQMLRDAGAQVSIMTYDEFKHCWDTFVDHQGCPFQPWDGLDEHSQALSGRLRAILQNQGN

This assay has as its target DNA dC->dU-editing enzyme APOBEC-3A (Homo sapiens) (UniProt P31941). Nature of the assay: A3A ssDNA deamination blockers, replicate testing – biochemical, single concentration, fluorescence readout, selectivity assay for APOBEC3G inhibitor project, confirmation (AID 493151).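 Note: plate controls were DMSO wells with A3A for no effect and wells lacking A3A enzyme for full effect.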 To be noted: recombinant A3A, ssDNA deaminase UDG fluorescence assay; at 20 µM; active compounds read high.
As to `CC[n+]1cc(C)ccc1/C=C/c1ccc(N(C)C)cc1`, the inhibition is 58.4% (active). Under `Cc1csc(SCC(=O)Nc2sccc2C#N)n1` stands 0.02% (inactive); under `Cc1snc(SCc2c(F)cccc2Cl)c1C#N`, 30.3% (inactive). Under `C[N+]1(CCNC(=O)/C=N/O)CCCCC1` stands 73.9% (active); under `COc1ccc(Cc2nnc(NC(=O)c3ccc(OC)cc3OC)s2)cc1`, -9.68% (inactive). On to `N#Cc1ncc(C(F)(F)F)cc1Oc1cccnc1`, for which the inhibition is -4.78% (inactive). For `COc1ccc(CCNC(=O)COC(=O)/C=C/c2cccs2)cc1OC`, the inhibition is -7.13% (inactive).

With `COc1ccc2[nH]c(=O)c(-c3noc(-c4ccc(F)cc4)n3)cc2c1`, the inhibition was 5.11% (inactive). Under `S=C(Nc1cccnc1)Nc1ccccn1` stands -2% (inactive); under `CSc1nnc(-c2ccncc2)n1CCCN1CCCC1=O`, 72.4% (active).

`COc1ccccc1-c1noc(CSc2nc(C)cc(=O)[nH]2)n1`: the inhibition was 36.8% (active). Then `Cc1ccc(C(=O)N/N=C\c2cc(Br)c(Br)o2)cn1`, with 15.2% (active). Then `Cc1cc2c(cc1C)[n+](C)cn2CC(O)COCC1CC=CCC1` (centres undefined), with 73.1% (active); and `CC(/C=C/c1ccccc1)=N\NC(=O)C1CC1(C)c1ccccc1` (centres undefined), with -0.43% (inactive). Then `CCS(=O)(=O)c1ccc(-c2cccc(NC(=O)c3ccc(Br)o3)c2)nn1`, with -5.47% (inactive). As to `CNc1ccc([N+](=O)[O-])cc1C(=O)O`, the inhibition is 0.63% (inactive).

Consider `Cc1ccc(C2=C/C(=C\c3cccnc3)C(=O)O2)cc1`, for which the inhibition was 19.7% (inactive). Then `CS(=O)(=O)c1ccc2c(c1)SC1=NC(=O)/C(=C/c3ccco3)C(=N)N12`, with 33.9% (active); and `CCn1c(SCC(=O)Nc2cccc(F)c2)nnc1-c1cc2cc(Br)ccc2o1`, with 68.4% (active). Then `CC1(C)Oc2ccc3ccc(=O)oc3c2/C(=C/NCCO)C1=O`, with 71.5% (active); and `CCN1C(=NCCc2cccnc2)N[C@@H](c2ccccc2)[C@H](C(=O)OC)[C@H]1C`, with 61.1% (active). In the case of `CCOC(=O)c1ccc(NC(=O)CSc2ncccn2)cc1`, the inhibition was 59% (active).

On to `COc1cccc(NC(C)=[N+](C)CCNS(=O)(=O)c2ccc(Cl)cc2)c1`, for which the inhibition was 29.4% (inactive). Then `COCCCn1c(Cc2csc(Nc3cccc(Cl)c3)n2)nnc1SCC(=O)OC1CCCCC1`, with 72.2% (active); and `CCCN1C2=C(C(=O)CCC2)C(c2ccc(O)c(Br)c2)C2=C1CCCC2=O`, with -5.86% (inactive); and `COC(=O)C[n+]1cccc2ccccc21`, with 67.4% (active). Under `O=C(Nc1cccc(-c2nc3ccccc3[nH]2)c1)c1ccc(C(=O)Nc2cccc(-c3nc4ccccc4[nH]3)c2)cc1` stands 6.82% (inactive); under `O=C(N/N=C\c1cccnc1)c1cc(-c2ccccc2)nc2c(Cl)cccc12`, -3% (inactive). Then `O=C(c1ccc(CS(=O)(=O)c2ccccc2)o1)N1CCN(c2ccccc2)CC1`, with 31.7% (active); and `N#Cc1ccsc1NC(=O)CN1CCN(S(=O)(=O)c2cc(Cl)ccc2Cl)CC1`, with 22.2% (inactive). As for `O=C(COC(=O)c1cnc(Cl)c(Cl)c1)NCc1ccco1`, the inhibition was 19.3% (active). On to `O=C(CNC1CCCCC1)NCC1(c2ccccc2)CCCC1`, for which the inhibition is 29.8% (inactive).

For the compound `CC1(C)CC(N2CCN(C(c3ccccc3)c3ccccc3)CC2)=CC(=[N+]2CCCCC2)C1`, the inhibition is 58.7% (active). Then `N#Cc1ccccc1CN1C(=O)S/C(=C/c2cccn2-c2cccc(C(=O)O)c2)C1=O`, with 53.8% (active); and `CC[n+]1c(C)n(-c2ccccc2)c2ccc(NC(C)=O)cc21`, with 73.8% (active); and `O=C1c2oc3ccccc3c(=O)c2C(c2cccc(O)c2)N1c1ccccn1` (centres undefined), with -9.88% (inactive).

With `COC(=O)C1=C(C)N(Cc2ccccc2)C(=NCCCOC(C)C)N[C@H]1c1ccccc1`, the inhibition is 77.1% (active). Regarding `Cc1ccc(CCCOC(=O)C[N+]2(C)CCCCC2)cc1`, the inhibition is 81.4% (active). Under `CC1=NN(C(=O)CCc2ccccc2O)C(O)(C(F)(F)F)C1` (centres undefined) stands 21.4% (inactive); under `C[N+](C)(CCCCCC[N+](C)(C)CCCN1C(=O)c2cccc3cccc(c23)C1=O)CCCN1C(=O)c2cccc3cccc(c23)C1=O`, 35.2% (active). Under `Cc1nnc(N/N=C/c2ccccn2)[nH]c1=O` stands -1.88% (inactive); under `COc1ccc(C)cc1NC(=O)CCCN1C(=O)NC(C)(C)C1=O`, 48.1% (active). Turning to `CCN1C(=NCC(C)C)N[C@@H](CCc2ccccc2)[C@H](C(=O)NCC(C)C)[C@H]1C`, the inhibition is 37.8% (active). Then `COc1cc(/C=N\Nc2ccc([N+](=O)[O-])cn2)ccc1OCC(=O)O`, with 37.7% (active); and `O=C(CSc1nccc(=O)[nH]1)Nc1ccc(N2CCOCC2)c(Cl)c1`, with 18.1% (inactive). Take `C=CC1=C(C(=O)O)N2C(=O)[C@@H](NC(=O)/C(=N/OCC(=O)O)c3csc(N)n3)[C@H]2SC1`: the inhibition was 76.3% (active). Under `CCCCNC(=O)CSc1nc2ccc(NC(=O)CSc3nnc(N)s3)cc2s1` stands 49.7% (active). Under `COc1ccc(CNc2nnnn2C)cc1` stands -3.03% (inactive); under `COc1ccc(Br)cc1CN(C)C(=O)C1CC(=O)N(C2CCCC2)C1` (centres undefined), 27.6% (active).

For the compound `CCCCCCCC[n+]1cccc(C(=O)N2c3c(nc(N)[nH]c3=O)NC(C)C2C)c1` (centres undefined), the inhibition is 69.9% (active).

On to `Cc1cc(/C=N/NC(=O)CC2(C)OCCO2)c(C)n1-c1ccc(Cl)c(Cl)c1`, for which the inhibition was 0.39% (inactive). Then `COc1ccccc1CCNC(=O)C1CCN(C(=O)/C=C/c2ccccc2)CC1`, with 36.9% (active); and `COc1ccc(NC(=O)CN(C)C(=O)/C=C/c2cn(Cc3ccccc3)nc2-c2cccnc2)cc1`, with 30.7% (inactive). Then `CCN(CC)CCOC(=O)c1ccc(NC(=O)CNC(=O)c2ccccc2)cc1`, with 2.53% (inactive); and `O=C(CSc1nc2ccccc2c(=O)[nH]1)Nc1nc(-c2ccc(Br)cc2)cs1`, with 42.3% (active). Under `CCN1C(=NCc2ccc(OC)cc2)N[C@@H](CCc2ccccc2)[C@H](C(=O)NCc2ccc(OC)cc2)[C@H]1C` stands 32.8% (active); under `CSc1nnc(SCc2nc3sc(C(=O)O)c(C)c3c(=O)[nH]2)s1`, 68.9% (active). On to `CC(C)c1ccc(/C=C2\NC(=O)NC2=O)cc1`, for which the inhibition is 67.7% (active). Under `CC(Oc1ccc(F)cc1)C(=O)Nc1cc(S(=O)(=O)N2CCOCC2)ccc1N1CCN(C)CC1` (centres undefined) stands 55.2% (active). Under `CC(=O)Nc1ccc(NC(=O)C2CCCN(S(=O)(=O)c3ccc(Cl)cc3)C2)cc1` (centres undefined) stands -5.52% (inactive); under `CCCc1nc(-c2cc3cc(C)ccc3[nH]c2=O)no1`, 67.6% (active); under `C[n+]1ccc(C(=O)NCc2ccccc2)cc1`, 63% (active). Under `C[N+](C)(C)CCNC(=O)c1cc[n+](Cc2ccccc2)c(/C=N/O)c1` stands 52.7% (active); under `CC(C)CCOc1ccc(C(=O)C[N+]2(C)CCOCC2)cc1`, 95.7% (active). As for `NS(=O)(=O)c1cc(C(=O)OCC(=O)NNC(=O)c2ccccc2)ccc1Cl`, the inhibition is 8.76% (inactive). Under `CCNC(=O)COC(=O)CCNC(=O)c1cccc(C)c1` stands 25.7% (active); under `CC(=O)Nc1ccc(Nc2cc(C)nc(Nc3ccc(NC(C)=O)cc3)n2)cc1`, 48.6% (active).

For `C[N+]1(CC(O)COc2ccccc2)CCN(C(=O)c2ccc([N+](=O)[O-])cc2)CC1` (centres undefined), the inhibition was 74.8% (active). Then `CCN(CC)CCCNC(=O)CCn1nc(-c2ccc(Cl)cc2)ccc1=O`, with -4.91% (inactive).
